“And” between values parts separate entries of the source, which are not always exact repeats. Equal entries are not always repeated. Some compounds were tested as several samples or in several runs, with calls that do not always agree. The source made the active and inactive calls. Unless noted, calls follow the shape of the full dose curve.
What was measured:
[1] = molecular target: Estrogen receptor (Homo sapiens) (UniProt P03372); test: qHTS assay for small molecule antagonists of estrogen receptor alpha signaling (AID 588513; active = well fitted curve in the direction sought with a large enough effect in the signal ratio, with a control signal flat, not every such curve was filed as active; inconclusive = small, poorly fitted or top-dose-only effect, or effect the other way, or a change in a side signal; inactive = no such curve, though single readings can be large or run the other way; the % refers to the signal ratio; also: potency is read from the fitted curve at half-maximal effect)
Procedure, shortened: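 Antagonist-mode qHTS in ER-alpha-UAS-bla HEK 293 cells: compound titration, 0.5nM estradiol for 18 h, CCF4 fluorescence, Hill-derived IC50.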

[2] = molecular target: Estrogen receptor (Homo sapiens) (UniProt P03372); test: qHTS assay for small molecule agonists of estrogen receptor alpha signaling (AID 588514); also: nearly all actives have a fitted effect of over 70% in size; also: potency is read from the fitted curve at half-maximal effect;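 as to activation: 0% = vehicle only and 100% = reference agonist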
Procedure, shortened: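 ER-alpha-UAS-bla GripTite HEK 293 cells in medium with 2% charcoal/dextran-treated FBS were treated with compound titrations at 37 C for 18 hrs; beta-lactamase reporter read by CCF4 fluorescence after 2 hrs at RT.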

[3] = molecular target: Peroxisome proliferator-activated receptor delta (Homo sapiens) (UniProt Q03181); test: qHTS assay for small molecule agonists of peroxisome proliferator-activated receptor delta signaling (AID 588534);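 also: 0% = DMSO basal wells and 100% = positive control agonist at 10 µM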
Procedure, shortened: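 Cell-based beta-lactamase reporter assay run in agonist mode: cells seeded and incubated 5 hrs at 37 C, compounds added and incubated 18 hrs at 37 C. CCF4 dye fluorescence read after 2 hrs at RT; EC50 and efficacy from Hill fits.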

[4] = qHTS assay for small molecule antagonists of peroxisome proliferator-activated receptor delta signaling (AID 588535); conditions: HEK293T PPARd-UAS-bla, beta-lactamase FRET ratio, 18 h; 460 nm channel;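 also: cells co-treated with a PPAR-delta agonist as stimulator during compound exposure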
Procedure, shortened: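 Cell-based beta-lactamase assay in antagonist mode: 4000 HEK293T PPAR-delta-UAS-bla cells per well, 5 hr preincubation then 18 hr compound incubation at 37 C. IC50 obtained by Hill equation fitting.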

[5] = molecular target: Peroxisome proliferator-activated receptor gamma (Homo sapiens) (UniProt P37231); test: qHTS assay for small molecule antagonists of peroxisome proliferator-activated receptor gamma signaling (AID 588537; active = well fitted inhibition curve with a large enough effect in the signal ratio, with a control signal flat, not every such curve was filed as active; inconclusive = small, poorly fitted or top-dose-only effect, or effect the other way, or a change in a side signal; the % refers to the signal ratio;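 also: reporter cells co-stimulated with 50 nM rosiglitazone agonist during compound treatment; % of control where 0% means no effect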)
Procedure, shortened: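 Inhibitors of agonist-stimulated UAS-bla reporter activity were sought in HEK293 cells; rosiglitazone (50 nM) defined full signal and DMSO baseline. Curves fitted to Hill model gave IC50 and efficacy.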

[6] = molecular target: Vitamin D3 receptor (Homo sapiens) (UniProt P11473); test: qHTS assay for small molecule antagonists of vitamin D receptor signaling (AID 588541);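 also: receptor activated by calcitriol during compound treatment; series mostly up to about 77 µM; % is scaled to controls: 0 for no effect and ±100 for the full control effect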
Procedure, shortened: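 Antagonist-mode beta-lactamase reporter assay: HEK293T VDR-UAS-bla cells were exposed to titrated compound alongside 1-alpha,25-dihydroxyvitamin D3 at 3 nM final for 16 h. Values were normalized to the 50 nM agonist control and DMSO basal, with IC50 and efficacy from Hill equation fits.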

[7] = molecular target: Thyroid hormone receptor beta (Homo sapiens) (UniProt P10828); test: qHTS assay for small molecule agonists of thyroid hormone receptor beta signaling (AID 588545)
Procedure, shortened: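 Agonist-mode beta-lactamase reporter assay, HEK 293 cells, 2% charcoal/dextran FBS; cells plated 4 hrs, compound 18 hrs at 37 C, CCF4 2 hrs RT. Normalized to 10 nM T3 (100%) and DMSO (0%); Hill fit gives EC50, efficacy.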

[8] = qHTS assay for small molecule antagonists of retinoid X receptor alpha signaling (AID 588546; active = well fitted inhibition curve with a large enough effect in the signal ratio, with a control signal flat, not every such curve was filed as active; inconclusive = small, poorly fitted or top-dose-only effect, or effect the other way, or a change in a side signal; inactive = no such curve, though single readings can be large or run the other way; the % refers to the signal ratio;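 also: cells stimulated with 9-cis-retinoic acid as agonist; % is scaled to controls: 0 for no effect and ±100 for the full control effect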); conditions: HEK293T RXRa-UAS-bla, beta-lactamase ratio, antagonist mode; measured here: W530 green channel, cytotoxicity proxy
Procedure, shortened: (§1)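 Beta-lactamase reporter inhibition, read as CCF4 fluorescence ratio (ex 405, em 460/530 nm) after 2 h at RT. HEK293T UAS-bla cells, 2500/well, were stimulated with 9-cis-RA at 500 or 100 nM final alongside test compound for 18 h at 37 C.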

[9] = molecular target: Retinoic acid receptor RXR-alpha (Homo sapiens) (UniProt P19793); test: as above; conditions: HEK293T RXRa-UAS-bla, beta-lactamase ratio, antagonist mode
Procedure, shortened: as §1

[10] = qHTS assay for small molecule activators of the p53 signaling pathway (AID 651743; active = well fitted activation curve with a large enough effect in the signal ratio, not every such curve was filed as active; inconclusive = small, poorly fitted or top-dose-only effect, or a change in a side signal; the % refers to the signal ratio; also: potency is read from the fitted curve at half-maximal effect; as to activation: series mostly up to about 92 µM; % of control where 0% means no effect); conditions: HCT-116 p53RE-bla, beta-lactamase FRET ratio, 16 h; activation: stronger effect = higher value
Procedure, shortened: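 Screen for p53 pathway agonists uses stably transfected p53RE-bla HCT-116 cells, 4,000 per well, treated 16 h at 37 C with compounds in DMSO.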

[11] = qHTS assay for environmental chemicals that activate the Aryl hydrocarbon Receptor (AhR) signaling pathway (AID 651777; active = well fitted curve in the direction sought with a large enough effect; inconclusive = small, poorly fitted or top-dose-only effect, or another doubt; inactive = no such curve, though single readings can be large; an effect the other way counts as inactive or inconclusive; also: % of control where 0% means no effect; nearly all actives have a fitted effect of over 15% in size); conditions: 1A2-DRE human hepatoma cells, luciferase, 24 h; activation: stronger effect = higher value
Procedure, shortened: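 1A2-DRE human hepatoma reporter line; 1,200 cells/well; cmpd or DMSO 24 h, 37 C/5% CO2; One-Glo 30 min RT; luciferase lum.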

[12] = molecular target: Peroxisome proliferator-activated receptor alpha (Homo sapiens) (UniProt Q07869); test: qHTS assay for small molecule agonists of the peroxisome proliferator-activated receptor alpha (PPARalpha) signaling pathway (AID 651778; active = well fitted curve in the direction sought with a large enough effect; inconclusive = small, poorly fitted or top-dose-only effect, or another doubt; inactive = no such curve, though single readings can be large; an effect the other way counts as inactive or inconclusive; also: % of control where 0% means no effect); conditions: PathHunter PPARalpha complementation, chemiluminescence, 6 h; max response: stronger effect = higher value
Procedure, shortened: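 Chemiluminescence from complemented enzyme reported PPARalpha activation in cells after 6 hr of compound treatment at 37 C. The detection reagent was incubated for 60 min at room temperature, and compounds were scored as agonists.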

[13] = qHTS assay for small molecule agonists of the antioxidant response element (ARE) signaling pathway measured by Nrf2-dependant transcriptional activity - cell viability counter screen (AID 720653; active = well fitted curve in the direction sought with a large enough effect in the repeat runs; inconclusive = weak or mixed curves; inactive = no such curve, though single readings can be large; an effect the other way counts as inactive or inconclusive; also: % is scaled to controls: 0 for no effect and ±100 for the full control effect); conditions: ARE-bla HepG2 viability, CellTiter-Glo ATP luminescence, 16 h; max response: stronger effect = lower value
Procedure, shortened: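 Cytotoxicity counter screen: intracellular ATP quantified by CellTiter-Glo luminescence in the same ARE-bla HepG2 plates, after 16 h compound exposure and a 2 h beta-lactamase substrate step.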

[14] = qHTS assay for cell viability of HEK293 cells (AID 743288; active = well fitted curve in the direction sought with a large enough effect; inconclusive = small, poorly fitted or top-dose-only effect, or another doubt; inactive = no such curve, though single readings can be large; an effect the other way counts as inactive or inconclusive; also: % is scaled to controls: 0 for no effect and ±100 for the full control effect; nearly all actives have a fitted effect of over 50% in size); conditions: ATP luminescence (CellTiter-Glo), 18 h; max response: stronger effect = lower value
Procedure, shortened: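 Luminescent ATP quantitation served as the viability read-out. Cells (parental HEK293, 2,000/well) received compounds after at least 5 h at 37 C and were exposed for 18 h before a 30 min room-temperature reagent step.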

[15] = qHTS assay for cell viability of the p53RE-bla HCT-116 cell line (AID 743292; active = well fitted curve in the direction sought with a large enough effect; inconclusive = small, poorly fitted or top-dose-only effect, or another doubt; inactive = no such curve, though single readings can be large; an effect the other way counts as inactive or inconclusive; also: % is scaled to controls: 0 for no effect and ±100 for the full control effect; nearly all actives have a fitted effect of over 55% in size)
Procedure, shortened: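 HCT-116 p53RE-bla cells seeded 4,000/well; 5 h at 37 C; compound (DMSO) added; 16 h at 37 C; CellTiter-Glo added, 30 min RT; luminescence read.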

[16] = molecular target: Peroxisome proliferator-activated receptor gamma (Homo sapiens) (UniProt P37231); test: qHTS assay for small molecule agonists of peroxisome proliferator-activated receptor gamma signaling (AID 588536; active = well fitted curve in the direction sought with a large enough effect in the signal ratio, with a control signal flat, not every such curve was filed as active; inconclusive = small, poorly fitted or top-dose-only effect, or effect the other way, or a change in a side signal; inactive = no such curve, though single readings can be large or run the other way; the % refers to the signal ratio;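 also: 0% = DMSO basal wells and 100% = rosiglitazone at 2 µM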)
Procedure, shortened: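 Ratiometric blue/green fluorescence (405 nm excitation; 460 and 530 nm emission) from CCF4-loaded HEK293 reporter cells serves as signal. Exposure to test compounds lasts 16 h at 37 C in medium containing 1% charcoal/dextran-treated serum.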

[17] = molecular target: Retinoic acid receptor RXR-alpha (Homo sapiens) (UniProt P19793); test: qHTS assay for small molecule agonists of retinoid X receptor alpha signaling (AID 588544);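 also: 0% = DMSO basal wells and 100% = reference agonist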
[18] = qHTS assay for small molecule agonists of the antioxidant response element (ARE) signaling pathway measured by Nrf2-dependant transcriptional activity (AID 720636; active = well fitted curve in the direction sought with a large enough effect in the repeat runs; inconclusive = weak or mixed curves; inactive = no such curve, though single readings can be large; an effect the other way counts as inactive or inconclusive; also: potency is read from the fitted curve at half-maximal effect;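 as to activation: HepG2 cells with an ARE-driven luciferase reporter; % of control where 0% means no effect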)
Procedure, shortened: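 Cells: ARE-luc HepG2 with Nrf2-responsive luciferase. Medium contained 1% dialyzed FBS. Compound exposure lasted 16 hr at 37 C and 5% CO2, followed by ONE-Glo luciferase detection.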

[19] = molecular target: Nuclear receptor subfamily 1 group I member 2 (Rattus norvegicus) (UniProt Q9R1A7); test: qHTS assay for small molecule activators of the rat pregnane X receptor (rPXR) signaling pathway (AID 651751; call rule not given here; also: 0% is about no effect); conditions: rPXR reporter cells, luciferase (One-Glo), 24 h
[20] = molecular target: Thyroid hormone receptor beta (Homo sapiens) (UniProt P10828); test: qHTS assay for small molecule antagonists of thyroid hormone receptor beta signaling (AID 588547; active = well fitted inhibition curve with a large enough effect in the signal ratio, with a control signal flat, not every such curve was filed as active; inconclusive = small, poorly fitted or top-dose-only effect, or effect the other way, or a change in a side signal; the % refers to the signal ratio;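 also: cells stimulated with 0.4 nM T3 agonist during compound exposure; series mostly up to about 77 µM; % is scaled to controls: 0 for no effect and ±100 for the full control effect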); conditions: TR-UAS-bla HEK293, beta-lactamase ratio, antagonist mode, 18 h
Procedure, shortened: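 Inhibition of T3-driven (0.4nM final) beta-lactamase reporter activity was measured over 0.59 nM to 92 uM compound after 18 h at 37 C. The cells were GripTite HEK293 TR-UAS-bla in charcoal/dextran-stripped serum, with CCF4 ratio read-out and IC50 from Hill fits.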

Chain of Peroxisome proliferator-activated receptor alpha (Homo sapiens) (Q07869 whole entry, looked up): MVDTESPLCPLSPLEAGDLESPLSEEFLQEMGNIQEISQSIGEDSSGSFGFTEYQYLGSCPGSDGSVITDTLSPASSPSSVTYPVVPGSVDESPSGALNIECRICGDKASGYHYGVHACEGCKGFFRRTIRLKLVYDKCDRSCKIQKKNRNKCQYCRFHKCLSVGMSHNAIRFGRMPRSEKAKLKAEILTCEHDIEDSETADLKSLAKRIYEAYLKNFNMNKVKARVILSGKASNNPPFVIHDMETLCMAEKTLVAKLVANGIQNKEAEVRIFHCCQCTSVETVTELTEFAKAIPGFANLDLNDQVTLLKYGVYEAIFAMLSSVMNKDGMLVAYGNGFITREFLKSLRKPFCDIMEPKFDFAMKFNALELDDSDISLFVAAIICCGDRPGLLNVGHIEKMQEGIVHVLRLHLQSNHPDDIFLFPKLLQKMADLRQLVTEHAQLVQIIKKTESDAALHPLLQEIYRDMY
Chain of Retinoic acid receptor RXR-alpha (Homo sapiens) (P19793 whole entry, looked up): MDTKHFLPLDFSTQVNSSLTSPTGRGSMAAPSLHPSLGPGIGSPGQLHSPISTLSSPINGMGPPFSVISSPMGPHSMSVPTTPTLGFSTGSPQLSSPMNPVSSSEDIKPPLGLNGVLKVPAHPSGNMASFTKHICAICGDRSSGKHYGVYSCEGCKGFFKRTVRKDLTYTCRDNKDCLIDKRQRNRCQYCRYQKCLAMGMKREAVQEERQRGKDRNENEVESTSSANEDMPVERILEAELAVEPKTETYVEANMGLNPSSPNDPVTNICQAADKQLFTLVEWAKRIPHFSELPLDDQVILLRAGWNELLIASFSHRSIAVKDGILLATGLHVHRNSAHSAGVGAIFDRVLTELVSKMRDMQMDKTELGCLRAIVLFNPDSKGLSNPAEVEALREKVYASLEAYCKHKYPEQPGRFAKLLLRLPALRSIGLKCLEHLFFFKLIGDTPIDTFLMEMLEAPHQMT
Chain of Peroxisome proliferator-activated receptor delta (Homo sapiens) (Q03181 whole entry, looked up): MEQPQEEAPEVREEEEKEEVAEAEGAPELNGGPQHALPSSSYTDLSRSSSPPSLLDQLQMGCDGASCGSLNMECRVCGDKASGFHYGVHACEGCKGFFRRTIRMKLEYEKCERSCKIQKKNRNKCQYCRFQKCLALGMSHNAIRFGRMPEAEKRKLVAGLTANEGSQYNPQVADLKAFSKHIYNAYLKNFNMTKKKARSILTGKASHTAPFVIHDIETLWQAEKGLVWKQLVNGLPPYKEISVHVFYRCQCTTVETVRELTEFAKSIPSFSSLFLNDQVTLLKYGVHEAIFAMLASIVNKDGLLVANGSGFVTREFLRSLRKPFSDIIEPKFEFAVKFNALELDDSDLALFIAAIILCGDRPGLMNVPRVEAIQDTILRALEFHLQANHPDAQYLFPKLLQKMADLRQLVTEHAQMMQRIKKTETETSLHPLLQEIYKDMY
Chain of Vitamin D3 receptor (Homo sapiens) (P11473 whole entry, looked up): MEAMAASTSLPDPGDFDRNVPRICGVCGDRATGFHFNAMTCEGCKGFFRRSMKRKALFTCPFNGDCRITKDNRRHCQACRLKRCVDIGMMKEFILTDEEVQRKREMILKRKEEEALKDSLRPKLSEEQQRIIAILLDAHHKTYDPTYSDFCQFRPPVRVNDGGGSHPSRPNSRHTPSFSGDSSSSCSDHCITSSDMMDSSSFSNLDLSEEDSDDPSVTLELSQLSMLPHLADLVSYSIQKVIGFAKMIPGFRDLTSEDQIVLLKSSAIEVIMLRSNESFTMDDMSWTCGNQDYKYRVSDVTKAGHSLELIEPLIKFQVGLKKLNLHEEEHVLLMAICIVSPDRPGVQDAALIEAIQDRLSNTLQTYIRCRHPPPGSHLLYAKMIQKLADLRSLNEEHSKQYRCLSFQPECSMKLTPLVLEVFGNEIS
Chain of Nuclear receptor subfamily 1 group I member 2 (Rattus norvegicus) (Q9R1A7 whole entry, looked up): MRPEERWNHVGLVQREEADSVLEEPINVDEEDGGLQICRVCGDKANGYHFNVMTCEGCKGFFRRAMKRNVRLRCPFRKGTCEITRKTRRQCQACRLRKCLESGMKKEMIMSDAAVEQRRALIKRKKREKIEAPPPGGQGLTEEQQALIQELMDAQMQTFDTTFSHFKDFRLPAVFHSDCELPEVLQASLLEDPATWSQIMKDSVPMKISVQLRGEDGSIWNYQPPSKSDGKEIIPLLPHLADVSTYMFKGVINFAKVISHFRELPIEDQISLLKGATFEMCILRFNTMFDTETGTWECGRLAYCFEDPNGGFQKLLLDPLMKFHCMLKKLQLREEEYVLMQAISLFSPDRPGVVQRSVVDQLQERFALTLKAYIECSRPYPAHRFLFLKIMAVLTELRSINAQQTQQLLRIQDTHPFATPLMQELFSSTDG
Chain of Thyroid hormone receptor beta (Homo sapiens) (P10828 whole entry, looked up): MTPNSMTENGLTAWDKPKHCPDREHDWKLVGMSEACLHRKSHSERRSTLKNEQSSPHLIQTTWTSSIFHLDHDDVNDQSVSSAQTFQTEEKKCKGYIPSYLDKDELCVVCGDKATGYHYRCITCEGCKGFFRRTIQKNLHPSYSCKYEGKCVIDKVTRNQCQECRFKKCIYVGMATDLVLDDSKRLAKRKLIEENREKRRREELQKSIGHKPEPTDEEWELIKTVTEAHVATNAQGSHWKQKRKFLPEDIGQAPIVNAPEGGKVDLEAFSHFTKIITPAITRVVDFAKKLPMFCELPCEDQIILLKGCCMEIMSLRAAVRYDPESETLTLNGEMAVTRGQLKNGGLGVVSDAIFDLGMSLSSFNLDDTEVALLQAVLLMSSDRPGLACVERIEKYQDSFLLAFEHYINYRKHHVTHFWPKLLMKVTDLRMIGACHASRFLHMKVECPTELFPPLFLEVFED
Chain of Peroxisome proliferator-activated receptor gamma (Homo sapiens) (P37231 whole entry, looked up): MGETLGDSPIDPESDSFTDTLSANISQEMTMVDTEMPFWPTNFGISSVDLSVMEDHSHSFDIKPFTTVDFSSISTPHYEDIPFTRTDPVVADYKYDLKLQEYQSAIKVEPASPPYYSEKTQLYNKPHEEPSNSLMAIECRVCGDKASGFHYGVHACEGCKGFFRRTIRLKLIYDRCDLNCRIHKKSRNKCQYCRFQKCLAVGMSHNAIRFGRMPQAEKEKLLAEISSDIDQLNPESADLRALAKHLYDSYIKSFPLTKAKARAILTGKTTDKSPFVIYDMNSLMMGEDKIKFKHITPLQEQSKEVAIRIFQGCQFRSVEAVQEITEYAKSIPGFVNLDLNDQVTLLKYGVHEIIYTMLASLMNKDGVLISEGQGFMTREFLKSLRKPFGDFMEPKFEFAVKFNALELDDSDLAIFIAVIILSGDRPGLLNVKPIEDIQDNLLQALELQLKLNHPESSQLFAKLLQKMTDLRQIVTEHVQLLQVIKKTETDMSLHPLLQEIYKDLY
Chain of Estrogen receptor (Homo sapiens) (P03372 whole entry, looked up): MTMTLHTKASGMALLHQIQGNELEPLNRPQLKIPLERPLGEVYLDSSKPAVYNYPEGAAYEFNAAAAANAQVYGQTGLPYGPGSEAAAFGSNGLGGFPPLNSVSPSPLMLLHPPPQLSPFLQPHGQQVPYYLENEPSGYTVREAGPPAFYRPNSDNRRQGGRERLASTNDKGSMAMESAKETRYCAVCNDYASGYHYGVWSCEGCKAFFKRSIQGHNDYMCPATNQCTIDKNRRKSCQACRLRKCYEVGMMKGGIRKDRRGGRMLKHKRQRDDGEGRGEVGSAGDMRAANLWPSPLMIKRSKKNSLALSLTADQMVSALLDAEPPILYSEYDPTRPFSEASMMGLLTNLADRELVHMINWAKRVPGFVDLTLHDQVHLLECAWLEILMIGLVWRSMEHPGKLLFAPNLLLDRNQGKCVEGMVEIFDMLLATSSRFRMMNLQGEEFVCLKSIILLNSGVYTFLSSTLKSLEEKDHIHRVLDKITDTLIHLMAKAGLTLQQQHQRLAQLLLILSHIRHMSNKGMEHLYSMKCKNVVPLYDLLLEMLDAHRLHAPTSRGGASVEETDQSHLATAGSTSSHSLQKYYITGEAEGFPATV

CC1CCCCC1NC(=O)Nc1ccccc1 (stereo unspecified)
inactive: Potency [1] | Potency [2] | outcome [3] | Potency [5] | Potency [6] | Potency [7] | max response [9] -9.04% | activation [10] 0.836% | activation [11] 6.72% | max response [12] -0.607% | max response [13] -4.51% | max response [14] -11.4% | Potency [15]
-4.7%: max response [8]
3.43%: max response [4]

CC(C)(C#N)N=NC(C)(C)C#N
3.24%: max response [4]
-2.24%: max response [8]
inactive: Potency [1] | Potency [2] | outcome [3] | Potency [16] | Potency [6] | Potency [17] | max response [9] -0.927% | activation [10] -7.6% | activation [11] 3.1% | max response [12] -0.208% | Potency [18] | max response [13] -0.383% | max response [14] -5.77% | Potency [15] | max response [19] 0.774%

O=[N+]([O-])c1ccc(Oc2ccc(C(F)(F)F)cc2[N+](=O)[O-])cc1
inactive: Potency [1] | Potency [2] | outcome [3] | Potency [7] | max response [9] 0.243% | activity change % (negative = inhibition) [20] 5.9% | activation [10] -0.528% | max response [12] -0.519% | max response [13] -18.9% | max response [14] -11.9% | Potency [15] | max response [19] 11.4%
-9.24%: max response [8]

CN(C)P(=O)(N(C)C)N(C)C
inactive: Potency [1] | Potency [2] | outcome [3] | Potency [16] | Potency [5] | Potency [6] | Potency [17] | Potency [7] | max response [9] -0.0212% | activity change % (negative = inhibition) [20] -0.373% | activation [10] -2.55% | activation [11] 0.845% | max response [12] 0.0783% | Potency [18] | max response [13] -5.07% | max response [14] 0.472% | Potency [15] | max response [19] -0.946%
-0.709%: max response [4]
-10.5%: max response [8]

CC(C)C(=O)OCC(C)(C)C(OC(=O)C(C)C)C(C)C (stereo unspecified)
inactive: Potency [1] | Potency [2] | outcome [3] | Potency [16] | Potency [5] | Potency [6] | Potency [17] | Potency [7] | max response [9] -12.8% | activity change % (negative = inhibition) [20] 4.21% | activation [10] -0.206% | activation [11] 1.77% | max response [12] -1.27% | max response [13] -12.6% | max response [14] -13% | Potency [15] | max response [19] 2.02%
-5.68%: max response [8]
-3.86%: max response [4]

c1cc[n+]2c(c1)-c1cccc[n+]1CC2
45.8%: max response [4]
active: Potency [1] 25.1 µM [inhibitor]
inactive: Potency [2] | outcome [3] | Potency [16] | Potency [5] | Potency [6] | Potency [17] | Potency [7] | max response [9] -20.8% | activity change % (negative = inhibition) [20] 10.8% | activation [11] -0.462% | max response [12] -2.84% | max response [13] 1.16% | max response [14] -11.6%
2.2%: max response [8]

COP(=S)(OC)Oc1nc(Cl)c(Cl)cc1Cl
inactive: Potency [1] | Potency [2] | Potency [7] | max response [9] 15.1% | activation [11] 0.0215% | max response [12] -0.488% | Potency [18] | max response [13] -2.62% | max response [14] -14.5% | Potency [15] | max response [19] -1.85%
2.88%: max response [8]

Clc1ccc([C@]2(Cn3cncn3)C[C@H](Br)CO2)c(Cl)c1
inactive: Potency [1] | Potency [2] | outcome [3] | Potency [16] | Potency [5] | Potency [6] | Potency [17] | Potency [7] | activity change % (negative = inhibition) [20] 0.44% | activation [10] -0.748% and 2.17% | activation [11] -0.98% and 1.78% | max response [12] -0.439% and 5.59% | Potency [18] | max response [14] -7.75% and -8.79%
7.61% and -41.8%: max response [4]
-15.4% and -0.171%: max response [8]

O=Nc1ccc(Nc2ccccc2)cc1
inactive: outcome [3] | Potency [5] | activation [10] 19.9% | activation [11] 6.01%
active: Potency [1] 12.6 µM [inconclusive] | Potency [2] 5.01 µM | Potency [10] 50.1 µM | Potency [18] 21.7 µM

CC(Oc1cc(Cl)c(Cl)cc1Cl)C(=O)O (stereo unspecified)
-19.8%: max response [8]
52.3%: max response [4]
inactive: Potency [1] | Potency [2] | outcome [3] | Potency [5] | Potency [6] | Potency [17] | activation [11] 2.71% | max response [12] -0.109% | Potency [18] | max response [13] 15.3% | max response [14] 0.242% | Potency [15] | max response [19] 2.63%

C/C(=N\NC(=O)Nc1cc(F)cc(F)c1)c1ncccc1C(=O)O
-5.57% and -1.16%: max response [8]
inactive: Potency [1] | Potency [2] | Potency [16] | Potency [5] | Potency [6] | Potency [17] | Potency [7] | activity change % (negative = inhibition) [20] -6.39% | activation [10] -1.04% and 1.35% | activation [11] 0.312% and 2.08% | max response [12] 0.136% and -0.453% | Potency [18] | max response [14] -5.69% and -3.6% | Potency [15] | max response [19] -0.995% and 1.1%

Cc1c(F)c(F)c(COC(=O)C2C(/C=C(\Cl)C(F)(F)F)C2(C)C)c(F)c1F (stereo unspecified)
-8.23%: max response [8]
inactive: Potency [1] | Potency [2] | outcome [3] | Potency [16] | Potency [5] | Potency [6] | Potency [17] | Potency [7] | max response [9] 12% | activity change % (negative = inhibition) [20] 16.3% | activation [10] -3.48% | activation [11] 0.802% | max response [12] -0.765% | Potency [18] | max response [14] -6.4% | Potency [15] | max response [19] -1.61%
-17%: max response [4]
